Test results as given in PubChem BioAssay AID1626 (SRMLSC, 2009).
Out of some 220,000 compounds screened, about 2,000 (0.91%) were called active. About 2% were inconclusive and are not listed. Rule as the data show it: inconclusive = inhibition above about 80% without an active follow-up result; inactive = below that; test concentration not stated here. Not all results are given here. Results with a measured potency or affinity are listed apart.

Assay: M. tuberculosis H37Rv growth inhibitors, H37Rv strain (AID 1626);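 also: bacteria incubated seven days before Alamar blue readout; 0% = bacteria only wells and 100% = bacteria with antibiotic wells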
Conditions: active compounds read high, concentration not given here

| SMILES | inhibition |
| --- | --- |
| CC(Cn1cnc2ccccc21)C(=O)O (stereo unspecified) | -0.91% (inactive) |
| Cc1cc(C)c(C(=O)Nc2ccc(C)c(C)c2)c(CC(C)(C)C(=O)O)c1 | -5.76% (inactive) |
| CC(NC(=O)COC(=O)/C=C/c1cccc(C(F)(F)F)c1)c1ccccc1 (stereo unspecified) | 5.27% (inactive) |
| O=C1N=C(N2CCN(c3ccccc3)CC2)SC1Cc1ccccc1 (stereo unspecified) | 1.7% (inactive) |
| O=C(Nc1ccccc1)N1CCCC1c1cccs1 (stereo unspecified) | -1.63% (inactive) |
| CC(=O)CSc1ccc(-c2nc3cc(C)c(C)cc3[nH]2)cn1 | 11.7% (inactive) |
| Cc1nc(NC(=O)CSc2ccc(-c3nc4ccccc4[nH]3)cn2)sc1C | -0.38% (inactive) |
| Cc1cc2nc(-c3ccc(SCC(=O)NC(C)C)nc3)[nH]c2cc1C | 1.74% (inactive) |
| CCc1nnc(NC(=O)CSc2ccc(-c3nc4ccccc4[nH]3)cn2)s1 | -3.06% (inactive) |
| Cc1ccc2nc(-c3ccc(SCC(=O)Nc4nc(C)cs4)nc3)[nH]c2c1 | 0.98% (inactive) |
| Cc1ccc2nc(-c3ccc(SCC(=O)O)nc3)[nH]c2c1 | 4.36% (inactive) |
| Cc1ncoc1C(=O)N1CCc2c([nH]c3ccccc23)C1C1CCCCC1 (stereo unspecified) | 11.8% (inactive) |
| CC(CS(=O)(=O)c1cccc2cccnc12)N1CCCCC1 (stereo unspecified) | 2.17% (inactive) |
| CCNc1nc(NCc2ccccc2)nc(SCC(N)=O)n1 | 78.2% (inactive) |
| COc1ccc(NC(=O)Nc2sc(=S)n(C)c2C)cc1 | -3.18% (inactive) |
| CCOc1nc(-c2ccc(OC)cc2)ccc1-c1noc(C)n1 | 6.32% (inactive) |
| Cc1nn(-c2ccccc2)c(N2CCCC2)c1/C=N/NC(=O)C1CC1 | 1.71% (inactive) |
| COC(=O)C1=C(C)NC(=O)CC1c1ccc(F)c(Br)c1 (stereo unspecified) | 13.5% (inactive) |
| CCN(c1ccccc1)S(=O)(=O)c1ccc(C(=O)OC(C)C(=O)NCCC2=CCCCC2)cc1 (stereo unspecified) | 0.82% (inactive) |
| COc1ccc(N(C(=O)c2cnccn2)C(C(=O)NC2CCCCC2)c2ccc(O)cc2)cc1 (stereo unspecified) | 4.1% (inactive) |
| COc1ccc(C(C(=O)NC2CCCCC2)N(C(=O)c2sc(C)nc2C)c2ccc(OC)cc2)cc1 (stereo unspecified) | 78.9% (inactive) |

| SMILES | inhibition |
| --- | --- |
| COc1ccc(C(C(=O)NC2CCCCC2)N(C(=O)c2ccccn2)c2cccnc2)cc1 (stereo unspecified) | -6.78% (inactive) |
| COc1ccc(C(C(=O)NC2CCCCC2)N(C(=O)c2sc(C)nc2C)c2ccccc2)cc1 (stereo unspecified) | 1.23% (inactive) |
| O=C(O)c1cccc(NC(=O)c2ccc(Cl)c(S(=O)(=O)N3CCCCCC3)c2)c1 | -5.92% (inactive) |
| CCOc1ncccc1C(=O)OCc1ccc(C#N)cc1 | 4.57% (inactive) |
| Nc1nnc(SCC(=O)Nc2ccccc2)s1 | -3.63% (inactive) |
| C=C1C(=O)[C@@]23[C@H](O)C[C@@H]4C(C)(C)CC[C@H](O)[C@]4(C)[C@@H]2C[C@H](O)[C@@H]1[C@H]3O | -0.64% (inactive) |
| C#CCONC(=O)c1cc(OCC(F)(F)F)ccc1OCC(F)(F)F | -4.59% (inactive) |
| c1ccc(C(c2ccccc2)c2noc(CN3CCN(CC4CC4)CC3)n2)cc1 | 0.03% (inactive) |
| O=C(N/N=C/C=C/c1ccccc1)c1cccnc1 | -6.98% (inactive) |
| Cc1[nH]c(=O)[nH]c(=O)c1S(=O)(=O)N(C)Cc1ccccc1 | -4.39% (inactive) |
| CSCCC(NC(=O)c1cccc([N+](=O)[O-])c1)c1nc2ccccc2[nH]1 (stereo unspecified) | 24.1% (inactive) |
| CSCC[C@H](NC(=O)c1cc([N+](=O)[O-])ccc1Cl)c1nc2ccccc2[nH]1 | 3.89% (inactive) |
| CCN(CCCNC(=O)C1CCC(=O)N1Cc1ccccc1Cl)c1cccc(C)c1 (stereo unspecified) | 4.14% (inactive) |
| CCOC(=O)C1=C(C)NC(=O)NC1c1c(C)nn(-c2ccccc2)c1Cl (stereo unspecified) | -11.2% (inactive) |
| O=Nc1c(O)[nH]c2ccc(Cl)cc12 | -4.64% (inactive) |
| Cc1cc(C)cc(N=Cc2c(O)c3ccccc3oc2=O)c1 | 6.96% (inactive) |
| O=C1CCCC(O)=C1C=Nc1cccc(C(F)(F)F)c1 | 8.3% (inactive) |
| CCOC(=O)c1c(-c2ccc(OC)cc2)csc1/N=C/C1=C(O)CCCC1=O | 4.93% (inactive) |
| O=C1CCCC(O)=C1C=Nc1ccc(O)cc1 | 3.95% (inactive) |
| Cc1ccccc1N=Cc1cccc(O)c1O | 30.2% (inactive) |
| COc1cccc(N=CC2=C(O)CCCC2=O)c1 | -8.36% (inactive) |

| SMILES | inhibition |
| --- | --- |
| Cc1cccc(-c2nc(C#N)c(NCC3CCCO3)o2)c1 (stereo unspecified) | 8.91% (inactive) |
| CN(C)S(=O)(=O)c1ccc(NC(=S)NC(=O)c2cccs2)cc1 | -8.18% (inactive) |
| CCCc1nnc(NC(=O)CCCN2C(=O)c3ccccc3C2=O)s1 | -6.93% (inactive) |
| COC(=O)CCC(=O)N1CCc2cc(S(=O)(=O)N3CCc4ccccc43)ccc21 | -6.96% (inactive) |
| Cc1c(NC(=O)CSc2nnc(COc3ccccc3)n2-c2ccccc2)c(=O)n(-c2ccccc2)n1C | -6.74% (inactive) |
| COc1ccc(C2SC[C@@H](C(=O)O)N2C(C)=O)cc1 (stereo partly specified) | -5.12% (inactive) |
| Cc1ccc(-c2csc(N3C(=N)SCC3=O)n2)cc1 | -8.29% (inactive) |
| O=C(CN1CCOCC1)Nc1ncc(Cc2cccc(Cl)c2)s1 | 9.73% (inactive) |
| N=C1SCC(=O)N1c1nc(-c2ccccc2)cs1 | -8.62% (inactive) |
| O=C(CN1CCOCC1)Nc1ncc(Cc2ccccc2Cl)s1 | 9.04% (inactive) |
| CC(C)C(=O)Nc1ncc(Cc2cccc(Cl)c2)s1 | 17.7% (inactive) |
| CCc1nnc(N2C(=N)SCC2=O)s1 | 10% (inactive) |
| CC(C)(C)C(=O)Cn1c(NCCCl)nc2ccccc21 | 0.32% (inactive) |
| CCc1ccccc1NC(=O)CN(C)C(=O)Cn1cc(C(F)(F)F)cc(Cl)c1=O | 10% (inactive) |
| CCN(CC(=O)Nc1ccc(NC(C)=O)cc1)C(=O)/C=C/c1cccs1 | -2.91% (inactive) |
| Clc1ccc(CN2CCN(c3ncnc4scc(-c5cccs5)c34)CC2)cc1 | 7.36% (inactive) |
| O=C(Cn1cc2c(n1)CCCC2)NCCCN1CCN(C2CCCCC2)CC1 | -6.49% (inactive) |
| CC(=O)/C(=C(/O)c1ccccc1)c1nc2ccccc2[nH]1 | 2.45% (inactive) |
| O=C(OCc1ccccc1)C1=NNC2C(=O)N(Cc3ccccc3)C(=O)C12 (stereo unspecified) | 8.28% (inactive) |
